# From PubChem BioAssay AID1159580 (chemical genetic matrix, 2015)
# The whole screen tested about 5,500 compounds, of which about 2,000 (36%) were called active. Inconclusive results (about 18%) are left out. Some of the results follow. Unmarked numbers belong to inactive results. No stated cut-off is given here; in the data, active means normalized growth mostly below about 0.91 (no sharp cut-off); inconclusive means no clear call, values can overlap the other calls; inactive means mostly above about 0.92.
# Experiment: chemical genetic growth profiling, strain panel (AID 1159580);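 further: tested at 20 µM; growth read once vehicle control cultures reached saturation at 30 °C; 1 = growth at the plate median or of vehicle wells; lower values mean less growth of the strain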
# Details: growth OD
structure (smiles),measurement,setting,value
N#CC1COc2ccccc2O1 (centres undefined),normalized growth,"S. cerevisiae deletion strains, locus YAL013W, strain DEP1, hits give low values",1.01
same,normalized growth,"S. cerevisiae deletion strains, locus YBR229C, strain ROT2, hits give low values",0.993
same,normalized growth,"S. cerevisiae deletion strains, locus YDL101C, strain DUN1, hits give low values",1.01
same,normalized growth,"S. cerevisiae deletion strains, locus YDR150W, strain NUM1, hits give low values",1.03
same,normalized growth,"S. cerevisiae deletion strains, locus YEL061C, strain CIN8, hits give low values",1.01
same,normalized growth,"S. cerevisiae deletion strains, locus YGR078C, strain PAC10, hits give low values",0.999
same,normalized growth,"S. cerevisiae deletion strains, locus YGR229C, strain SMI1, hits give low values",0.999
same,normalized growth,"S. cerevisiae deletion strains, locus YHR030C, strain SLT2, hits give low values",1.03
same,normalized growth,"S. cerevisiae deletion strains, locus YHR087W, strain rtc3, hits give low values",0.989
same,normalized growth,"S. cerevisiae deletion strains, locus YJR043C, strain POL32, hits give low values",1.03
same,normalized growth,"S. cerevisiae deletion strains, locus YJR075W, strain HOC1, hits give low values",0.973
same,normalized growth,"S. cerevisiae deletion strains, locus YKL190W, strain CNB1, hits give low values",1.02
same,normalized growth,"S. cerevisiae deletion strains, locus YLR039C, strain RIC1, hits give low values",1
same,normalized growth,"S. cerevisiae deletion strains, locus YLR058C, strain SHM2 (second series), hits give low values",0.994
same,normalized growth,"S. cerevisiae deletion strains, locus YLR085C, strain ARP6, hits give low values",1.01
same,normalized growth,"S. cerevisiae deletion strains, locus YLR262C, strain YPT6, hits give low values",0.997
same,normalized growth,"S. cerevisiae deletion strains, locus YML094W, strain GIM5, hits give low values",1.01
same,normalized growth,"S. cerevisiae deletion strains, locus YMR219W, strain ESC1, hits give low values",0.999
same,normalized growth,"S. cerevisiae deletion strains, locus YMR263W, strain SAP30, hits give low values",1.03
same,normalized growth,"S. cerevisiae deletion strains, locus YMR307W, strain GAS1, hits give low values",1.1
same,normalized growth,"S. cerevisiae deletion strains, locus YNL153C, strain GIM3, hits give low values",0.996
same,normalized growth,"S. cerevisiae deletion strains, locus YNL298W, strain CLA4 (second series), hits give low values",1.04
same,normalized growth,"S. cerevisiae deletion strains, locus YNL322C, strain KRE1, hits give low values",0.984
same,normalized growth,"S. cerevisiae deletion strains, locus YNR030W, strain Alg12, hits give low values",1.01
same,normalized growth,"S. cerevisiae deletion strains, locus YPL055C, strain LGE1, hits give low values",1.13
same,normalized growth,"S. cerevisiae deletion strains, locus YPL241C, strain CIN2, hits give low values",0.998
same,normalized growth,"S. cerevisiae deletion strains, locus YPR135W, strain CTF4, hits give low values",1.04
same,normalized growth,"S. cerevisiae strains, strain wild type, hits give low values",1.01
S=c1ccss1,normalized growth,"S. cerevisiae deletion strains, locus YAL021C, strain ccr4, hits give low values",0.679 (active)
same,normalized growth,"S. cerevisiae deletion strains, locus YAL026C, strain drs2, hits give low values",0.779 (active)
same,normalized growth,"S. cerevisiae deletion strains, locus YAL030W, strain snc1, hits give low values",0.997
same,normalized growth,"S. cerevisiae deletion strains, locus YBL061C, strain skt5, hits give low values",0.989
same,normalized growth,"S. cerevisiae deletion strains, locus YBR009C, strain hhf1, hits give low values",0.915
same,normalized growth,"S. cerevisiae deletion strains, locus YBR023C, strain chs3, hits give low values",0.972
same,normalized growth,"S. cerevisiae deletion strains, locus YBR171W, strain sec66, hits give low values",0.994
same,normalized growth,"S. cerevisiae deletion strains, locus YBR231C, strain swc5, hits give low values",0.895 (active)
same,normalized growth,"S. cerevisiae deletion strains, locus YBR279W, strain paf1, hits give low values",0.948
same,normalized growth,"S. cerevisiae deletion strains, locus YCL011C, strain gbp2, hits give low values",0.916
same,normalized growth,"S. cerevisiae deletion strains, locus YCL016C, strain dcc1, hits give low values",0.977
same,normalized growth,"S. cerevisiae deletion strains, locus YCL069W, strain vba3, hits give low values",1
same,normalized growth,"S. cerevisiae deletion strains, locus YCR088W, strain abp1, hits give low values",1
same,normalized growth,"S. cerevisiae deletion strains, locus YDL005C, strain med2, hits give low values",0.987
same,normalized growth,"S. cerevisiae deletion strains, locus YDL040C, strain nat1, hits give low values",0.985
same,normalized growth,"S. cerevisiae deletion strains, locus YDR001C, strain nth1, hits give low values",1
same,normalized growth,"S. cerevisiae deletion strains, locus YDR069C, strain doa4, hits give low values",0.835 (active)
same,normalized growth,"S. cerevisiae deletion strains, locus YDR137W, strain rgp1, hits give low values",0.805 (active)
same,normalized growth,"S. cerevisiae deletion strains, locus YDR159W, strain sac3, hits give low values",1.06
same,normalized growth,"S. cerevisiae deletion strains, locus YDR195W, strain ref2",1.1
same,normalized growth,"S. cerevisiae deletion strains, locus YDR297W, strain sur2, hits give low values",0.993
same,normalized growth,"S. cerevisiae deletion strains, locus YDR334W, strain swr1, hits give low values",0.931
same,normalized growth,"S. cerevisiae deletion strains, locus YDR335W, strain msn5, hits give low values",0.992
same,normalized growth,"S. cerevisiae deletion strains, locus YDR392W, strain spt3, hits give low values",1.02
same,normalized growth,"S. cerevisiae deletion strains, locus YEL003W, strain gim4, hits give low values",1.01
same,normalized growth,"S. cerevisiae deletion strains, locus YEL037C, strain rad23, hits give low values",0.984
same,normalized growth,"S. cerevisiae deletion strains, locus YEL061C, strain CIN8 (second series), hits give low values",1.01
same,normalized growth,"S. cerevisiae deletion strains, locus YER015W, strain faa2, hits give low values",0.984
same,normalized growth,"S. cerevisiae deletion strains, locus YER016W, strain bim1, hits give low values",0.984
same,normalized growth,"S. cerevisiae deletion strains, locus YER111C, strain swi4, hits give low values",1.01
same,normalized growth,"S. cerevisiae deletion strains, locus YER155C, strain BEM2 (second series), hits give low values",0.979
same,normalized growth,"S. cerevisiae deletion strains, locus YFR010W, strain ubp6, hits give low values",0.839 (active)
same,normalized growth,"S. cerevisiae deletion strains, locus YGL167C, strain pmr1, hits give low values",1
same,normalized growth,"S. cerevisiae deletion strains, locus YGL173C, strain kem1, hits give low values",0.926
same,normalized growth,"S. cerevisiae deletion strains, locus YGL227W, strain vid30, hits give low values",1.01
same,normalized growth,"S. cerevisiae deletion strains, locus YGL240W, strain doc1, hits give low values",0.96
same,normalized growth,"S. cerevisiae deletion strains, locus YGL253W, strain hxk2, hits give low values",0.818 (active)
same,normalized growth,"S. cerevisiae deletion strains, locus YHR013C, strain ard1, hits give low values",0.77 (active)
same,normalized growth,"S. cerevisiae deletion strains, locus YHR027C, strain rpn1, hits give low values",0.943
same,normalized growth,"S. cerevisiae deletion strains, locus YHR142W, strain chs7, hits give low values",0.94
same,normalized growth,"S. cerevisiae deletion strains, locus YJL092W, strain hpr5, hits give low values",0.991
same,normalized growth,"S. cerevisiae deletion strains, locus YJL095W, strain BCK1 (second series), hits give low values",0.99
same,normalized growth,"S. cerevisiae deletion strains, locus YJL115W, strain asf1, hits give low values",0.994
same,normalized growth,"S. cerevisiae deletion strains, locus YJL129C, strain trk1, hits give low values",0.927
same,normalized growth,"S. cerevisiae deletion strains, locus YJL154C, strain vps35, hits give low values",0.997
same,normalized growth,"S. cerevisiae deletion strains, locus YJL164C, strain tpk1, hits give low values",0.956
same,normalized growth,"S. cerevisiae deletion strains, locus YJL166W, strain qcr8, hits give low values",0.914
same,normalized growth,"S. cerevisiae deletion strains, locus YJL187C, strain SWE1, hits give low values",0.965
same,normalized growth,"S. cerevisiae deletion strains, locus YKL160W, strain elf1, hits give low values",0.947
same,normalized growth,"S. cerevisiae deletion strains, locus YKR026C, strain gcn3, hits give low values",0.993
same,normalized growth,"S. cerevisiae deletion strains, locus YKR091W, strain srl3, hits give low values",0.992
same,normalized growth,"S. cerevisiae deletion strains, locus YLL001W, strain dnm1, hits give low values",0.939
same,normalized growth,"S. cerevisiae deletion strains, locus YLL026W, hits give low values",0.967
same,normalized growth,"S. cerevisiae deletion strains, locus YLL041C, strain sdh2, hits give low values",1
same,normalized growth,"S. cerevisiae deletion strains, locus YLR027C, strain aat2, hits give low values",0.943
same,normalized growth,"S. cerevisiae deletion strains, locus YLR221C, strain rsa3, hits give low values",0.924
same,normalized growth,"S. cerevisiae deletion strains, locus YLR258W, strain gsy2, hits give low values",0.965
same,normalized growth,"S. cerevisiae deletion strains, locus YLR262C, strain YPT6 (second series), hits give low values",0.866
same,normalized growth,"S. cerevisiae deletion strains, locus YLR320W, strain mms22, hits give low values",0.939
same,normalized growth,"S. cerevisiae deletion strains, locus YLR342W, strain FKS1, hits give low values",0.973
same,normalized growth,"S. cerevisiae deletion strains, locus YLR357W, strain rsc2, hits give low values",0.807 (active)
same,normalized growth,"S. cerevisiae deletion strains, locus YLR370C, strain arc18, hits give low values",0.929
same,normalized growth,"S. cerevisiae deletion strains, locus YLR384C, strain iki3, hits give low values",0.996
same,normalized growth,"S. cerevisiae deletion strains, locus YML120C, strain ndi1, hits give low values",1.02
same,normalized growth,"S. cerevisiae deletion strains, locus YMR058W, strain fet3, hits give low values",0.962
same,normalized growth,"S. cerevisiae deletion strains, locus YMR125W, strain sto1, hits give low values",1.04
same,normalized growth,"S. cerevisiae deletion strains, locus YMR129W, hits give low values",0.984
same,normalized growth,"S. cerevisiae deletion strains, locus YMR205C, strain PFK2, hits give low values",0.935
same,normalized growth,"S. cerevisiae deletion strains, locus YMR231W, strain pep5, hits give low values",0.995
same,normalized growth,"S. cerevisiae deletion strains, locus YNL071W, strain lat1, hits give low values",0.922
same,normalized growth,"S. cerevisiae deletion strains, locus YNL209W, strain ssb2, hits give low values",0.981
same,normalized growth,"S. cerevisiae deletion strains, locus YNL248C, strain rpa49, hits give low values",1.01
same,normalized growth,"S. cerevisiae deletion strains, locus YNL322C, strain KRE1 (second series), hits give low values",0.99
same,normalized growth,"S. cerevisiae deletion strains, locus YNR049C, strain mso1, hits give low values",1
same,normalized growth,"S. cerevisiae deletion strains, locus YOR001W, strain rrp6, hits give low values",0.98
same,normalized growth,"S. cerevisiae deletion strains, locus YOR070C, strain gyp1, hits give low values",0.911 (active)
same,normalized growth,"S. cerevisiae deletion strains, locus YOR080W, strain dia2, hits give low values",1
same,normalized growth,"S. cerevisiae deletion strains, locus YOR083W, strain WHI5, hits give low values",0.857 (active)
same,normalized growth,"S. cerevisiae deletion strains, locus YOR106W, strain vam3, hits give low values",0.646 (active)
same,normalized growth,"S. cerevisiae deletion strains, locus YOR265W, strain rbl2, hits give low values",0.992
same,normalized growth,"S. cerevisiae deletion strains, locus YOR270C, strain vph1, hits give low values",0.423 (active)
same,normalized growth,"S. cerevisiae deletion strains, locus YOR290C, strain snf2, hits give low values",0.866
same,normalized growth,"S. cerevisiae deletion strains, locus YPL051W, strain arl3, hits give low values",0.904 (active)
same,normalized growth,"S. cerevisiae deletion strains, locus YPL078C, strain atp4, hits give low values",0.872 (active)
same,normalized growth,"S. cerevisiae deletion strains, locus YPL106C, strain sse1, hits give low values",0.958
same,normalized growth,"S. cerevisiae deletion strains, locus YPL240C, strain hsp82, hits give low values",0.986
